Bioassay records (PubChem)
RORg inh – qHTS for inhibitors of ROR gamma transcriptional activity | Nuclear receptor ROR-gamma (Mus musculus), P51450 | Drosophila S2 Gal4-RORgamma UAS-luciferase reporter, 20 h | Potency, µM (series often up to 53.6 µM), for inactives: at the top dose activity change, negative = inhibition, usual class: inhibitors | 310,000 tested, 5.4% active; note: potency is the fitted concentration of half-maximal effect; nearly all actives have a fitted effect of over 60% in size
Target sequence (P51450 whole entry, looked up, the tested form may be a part): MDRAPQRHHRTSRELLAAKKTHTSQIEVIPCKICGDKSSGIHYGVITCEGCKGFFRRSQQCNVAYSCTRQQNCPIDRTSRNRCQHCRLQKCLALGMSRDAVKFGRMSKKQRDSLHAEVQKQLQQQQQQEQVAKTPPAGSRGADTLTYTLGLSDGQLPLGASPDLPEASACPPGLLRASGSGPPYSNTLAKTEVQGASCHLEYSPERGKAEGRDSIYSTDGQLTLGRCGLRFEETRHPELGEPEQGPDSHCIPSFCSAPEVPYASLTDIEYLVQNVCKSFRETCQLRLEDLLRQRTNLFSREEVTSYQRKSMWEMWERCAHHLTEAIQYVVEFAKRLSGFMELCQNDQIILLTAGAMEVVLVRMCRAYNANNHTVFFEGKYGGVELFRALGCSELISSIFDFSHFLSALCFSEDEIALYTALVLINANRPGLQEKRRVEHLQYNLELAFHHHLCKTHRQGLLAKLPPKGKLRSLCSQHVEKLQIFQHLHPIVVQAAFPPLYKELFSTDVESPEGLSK
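Compounds are pin-transferred onto Drosophila Schneider cells expressing a copper-inducible Gal4–ROR gamma transactivation domain fusion. After 1 hr, copper sulfate is added to 700 uM final; luciferase is read 20 hr later.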
VP16 counter – VP16 counterscreen qHTS for inhibitors of ROR gamma transcriptional activity. Drosophila S2 Gal4-VP16 UAS-luciferase, luminescence, 20 h. Potency, µM (highest dose often 53.6 µM), for inactives: top-dose activity, negative = inhibition, hits mostly inhibitors. 310,000 tested, 3.5% active. AID 2546, 2010;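 note: Gal4-VP16 expression switched on by copper sulfate through the metallothionein promoter; potency is the fitted concentration of half-maximal effect; nearly all actives have a fitted effect of over 50% in size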
DT40 TDP1 no CPT – qHTS for Inhibitors of human tyrosyl-DNA phosphodiesterase 1 (TDP1): qHTS in cells in absence of CPT | 420,000 tested, 15% active | Potency, µM (highest dose often 46.2 µM), without a hit: at the top dose activity change, negative = growth inhibition, actives largely listed as inhibitors | DT40 Tdp1-/- hTDP1 cells, no CPT, ATP luminescence, 48 h; note: potency is the fitted concentration of half-maximal effect; nearly all actives have a fitted effect of over 55% in size
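Chicken DT40 Tdp1-/- cells complemented with human TDP1, screened without camptothecin (DMSO vehicle only), 400 cells/well. Compounds pin-transferred, cells incubated at 37 °C for at least 48 hr. Growth read as ATP-dependent luminescence (CellTiter-Glo, 30 min at RT).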
IL-1B inflam inh – qHTS for Inhibitors of Inflammasome Signaling: IL-1-beta AlphaLISA Primary Screen; THP-1 LPS/ATP IL-1B secretion, AlphaLISA, 16 h; hits give low values; activity change, % at 57.5 µM; 360,000 tested, 4.7% active; AID 743279, 2014; in the data active = activity change below about -50%; inconclusive = mostly about -30% to -49%
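Secreted IL-1B measured by AlphaLISA bead assay after 16 h compound exposure of THP-1 cells; compounds (final up to 57.5 uM) added 1 h before LPS (250 ng/mL) and ATP (1.25 mM) stimulation; lower signal means less secretion.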
LDHA block – qHTS assay for inhibitors of human lactate dehydrogenase | L-lactate dehydrogenase A chain (Homo sapiens), P00338 | purified LDHA, NADH/diaphorase-resazurin fluorescence; hits give low values | activity change, % (values are at about 110 or 230 µM) | 480,000 tested, 0.15% active; in the data active = activity change below about -30%; inconclusive = mostly about -25% to -30%;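 note: plate controls were DMSO wells for no effect and wells without enzyme for full effect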
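Remaining NADH was detected by diaphorase (0.133 mg/mL) converting 37 µM resazurin to fluorescent resorufin, read at 0 and 20 minutes. The preceding 5-minute room-temperature reaction used 2 nM LDHA, 0.2 mM sodium pyruvate and 0.06 mM NADH at pH 7.4.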
TDP1 cell CPT – qHTS for Inhibitors of human tyrosyl-DNA phosphodiesterase 1 (TDP1): qHTS in cells in presence of CPT; chicken DT40 Tdp1-/-;hTDP1 cells + 20 nM CPT, ATP luminescence, 48 h; Potency, µM (top dose mostly 46.2 µM), inactives show at the highest dose activity change, negative = growth inhibition, hits mostly inhibitors; 420,000 tested, 12% active; note: potency is the fitted concentration of half-maximal effect; nearly all actives have a fitted effect of over 55% in size
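Chicken DT40 Tdp1-/- cells complemented with human TDP1, 400 cells/well, exposed to compounds plus 20 nM camptothecin for at least 48 h at 37 C; viability read as ATP content by CellTiter-Glo luminescence.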
* = called active by the depositor. The list is not random: actives were taken first. Their share in the collection is about 18%. Unless noted, calls come from the whole dose curve; as a rule, active = well fitted curve in the direction sought with a large enough effect; inconclusive = small, poorly fitted or top-dose-only effect, or another doubt; inactive = no such curve, though single readings can be large; an effect the other way counts as inactive or inconclusive. Unless noted, % is set by controls: 0 for no effect and ±100 for the full control effect.

Results for COc1ccc(CCNC(=O)c2ccc3c(c2)N(Cc2cc(C)ccc2C)C(=O)c2ccccc2S3=O)cc1OC (stereo unspecified) ?
DT40 TDP1 no CPT: 5.8µM*; LDHA block: -12; TDP1 cell CPT: 9.2µM*

What do the screens show for `CN(Cc1ccccc1)Cc1nc2c(c(=O)n(C)c(=O)n2C)n1CCCc1ccccc1`?
RORg inh: inconclusive; VP16 counter: -3%; DT40 TDP1 no CPT: 16µM*; IL-1B inflam inh: -24; LDHA block: -3; TDP1 cell CPT: 18µM*

How did CCN1CCN(c2ccc(NC(=O)c3cc(Cl)ccc3OC)cc2)CC1 do in these assays?
LDHA block: 7

What do the screens show for `Cc1ccc(-n2cc(CN3CCCN(C=O)CC3)c(-c3ccc(F)cc3)n2)cc1`?
RORg inh: 4%; VP16 counter: 7%; DT40 TDP1 no CPT: inconclusive; IL-1B inflam inh: inconclusive; LDHA block: -1; TDP1 cell CPT: inconclusive

What do the screens show for `COc1ccc(-c2csc3nc(C)nc(N4CCN(C(C)=O)CC4)c23)cc1OC`?
RORg inh: -9%; VP16 counter: -7%; DT40 TDP1 no CPT: inconclusive; IL-1B inflam inh: 0; LDHA block: -7; TDP1 cell CPT: -25%

Results for CC(C)(C)c1nnc2c3cnn(-c4ccccc4)c3ncn12 ?
LDHA block: 7

How did CC(C)c1ccc(N2C(=O)CC(Sc3ncn[nH]3)C2=O)cc1 (stereo unspecified) do in these assays?
RORg inh: inconclusive; VP16 counter: inconclusive; DT40 TDP1 no CPT: 4.6µM*; IL-1B inflam inh: -23; LDHA block: -4; TDP1 cell CPT: 4.6µM*

What do the screens show for `COc1ccc(S(=O)(=O)N(C)CC(=O)N2CCOCC2)cc1C`?
LDHA block: -10

How did COc1cc(C)cc2oc(=O)c(CC(=O)NCCc3cccc(F)c3)c(C)c12 do in these assays?
LDHA block: 4

What do the screens show for `Cn1c(/C(C#N)=C(\O)c2ccc([N+](=O)[O-])cc2)nc2ccccc21`?
RORg inh: 1%; VP16 counter: 1%; DT40 TDP1 no CPT: 18µM*; IL-1B inflam inh: 5; LDHA block: 1; TDP1 cell CPT: inconclusive

What do the screens show for `CCN(CC)c1ccc(NC2CC(=O)N(CCc3ccc(OC)cc3)C2=O)cc1` (stereo unspecified)?
RORg inh: -28%; VP16 counter: 2%; DT40 TDP1 no CPT: 15µM*; IL-1B inflam inh: -10; LDHA block: 27; TDP1 cell CPT: 13µM*

How did CCN(CC(=O)Nc1ccccc1C(F)(F)F)C(=O)c1nn(CC(C)C)c(=O)c2ccccc12 do in these assays?
LDHA block: 9

How did O=C(COc1ccccc1)N[C@@H]1c2ccccc2CC[C@@H]1OCc1ccccc1 do in these assays?
DT40 TDP1 no CPT: -18%; IL-1B inflam inh: -12; LDHA block: 1; TDP1 cell CPT: inconclusive

How did CCOc1cccc(-c2nnc3sc(-c4cccs4)nn23)c1 do in these assays?
RORg inh: -11%; VP16 counter: -7%; DT40 TDP1 no CPT: 13µM*; IL-1B inflam inh: -13; LDHA block: -19; TDP1 cell CPT: 15µM*

What do the screens show for `CC(C)CC(=O)N(c1ccc(Br)cc1)C1C=CS(=O)(=O)C1` (stereo unspecified)?
LDHA block: -15

What do the screens show for `CCOc1cc2[nH]c(=S)n(CCc3ccc(OC)c(OC)c3)c(=O)c2cc1OCC`?
RORg inh: 14%; VP16 counter: 1%; DT40 TDP1 no CPT: inconclusive; IL-1B inflam inh: 0; LDHA block: 0; TDP1 cell CPT: inconclusive

Results for O=C(NCC(c1cccs1)N1CCOCC1)c1cc(=O)c2ccccc2o1 (stereo unspecified) ?
LDHA block: 6

How did CN(Cc1ccccc1)C(=O)Cn1nnc(-c2ccccc2)c1COc1ccccc1 do in these assays?
DT40 TDP1 no CPT: 21µM*; IL-1B inflam inh: -26; LDHA block: -1; TDP1 cell CPT: inconclusive

How did Cc1ccc(-n2c(O)c(C=NCc3ccccn3)c3ccccc3c2=O)cc1C do in these assays?
RORg inh: 10µM*; VP16 counter: 22µM*; DT40 TDP1 no CPT: 26µM*; IL-1B inflam inh: -67*; LDHA block: -6; TDP1 cell CPT: 8.2µM*

How did C=CCN=C1NN=C(c2cc(C)n(CCOC)c2C)CS1 do in these assays?
RORg inh: 1µM*; VP16 counter: -83%; DT40 TDP1 no CPT: -2%; IL-1B inflam inh: -13; LDHA block: -5; TDP1 cell CPT: -7%

What do the screens show for `Cc1ccc(S(=O)(=O)N2CCCCC2)cc1NC(=O)c1oc2c(F)cccc2c1C`?
LDHA block: 4

Results for O=C(CCc1nnc2ccc(NCc3ccc4c(c3)OCO4)nn12)N1CCN(c2ccccc2)CC1 ?
LDHA block: 5

How did CC(C)(C)N(Cc1ccccc1)C(=O)COC(=O)c1ccccc1SCC(=O)N1CCCC1 do in these assays?
DT40 TDP1 no CPT: inconclusive; IL-1B inflam inh: -52*; LDHA block: 0; TDP1 cell CPT: inconclusive

Results for Cn1ccc2cc(S(=O)(=O)N3CCC(C(=O)N4CCOCC4)CC3)ccc21 ?
LDHA block: -3

Results for O=C(CCC(=O)Nc1ccc(Cl)cc1)N/N=C/c1ccc2c(c1)OCO2 ?
RORg inh: -14%; VP16 counter: 14µM*; DT40 TDP1 no CPT: -16%; IL-1B inflam inh: -13; LDHA block: -6; TDP1 cell CPT: -16%

Results for COC(=O)/C(=C/c1cccc([N+](=O)[O-])c1)C(C)=O ?
LDHA block: -8

What do the screens show for `COc1ccc(NC(=O)Nc2cccc3c2O[C@@H](CN(C)CC2CCCCC2)[C@@H](C)CN([C@H](C)CO)C3=O)cc1`?
DT40 TDP1 no CPT: inconclusive; IL-1B inflam inh: -1; LDHA block: -5; TDP1 cell CPT: 23µM*

What do the screens show for `Cc1cccc(NC(=O)COc2coc(CN3CCN(c4ccccc4)CC3)cc2=O)c1`?
DT40 TDP1 no CPT: 18µM*; IL-1B inflam inh: 12; LDHA block: 4; TDP1 cell CPT: 21µM*

What do the screens show for `CC(NS(=O)(=O)c1ccc2ccccc2c1)c1ccccn1` (stereo unspecified)?
DT40 TDP1 no CPT: -3%; IL-1B inflam inh: -15; LDHA block: -20; TDP1 cell CPT: 1%

How did Cn1c(=O)c2c(ncn2CC(COCc2ccc(Cl)cc2)OCc2ccc(Cl)cc2)n(C)c1=O (stereo unspecified) do in these assays?
RORg inh: -42%; VP16 counter: inconclusive; DT40 TDP1 no CPT: 15µM*; IL-1B inflam inh: -14; LDHA block: -3; TDP1 cell CPT: 23µM*

Results for CONC(=O)c1cccc(C#N)c1 ?
LDHA block: 1

How did COc1ccc(NS(=O)(=O)c2ccc(OCC(=O)NCc3ccccc3OC)c(C)c2)cc1 do in these assays?
LDHA block: 7
